Data reported in PubChem BioAssay.

What was measured:
[1] = system: Botulinum neurotoxin type F light chain protease (Clostridium botulinum); assay: Botulinum neurotoxin type F light chain protease inhibition, multiplex microsphere flow cytometry, validation set (AID 588459); details: multiplex microsphere protease substrate cleavage assay, at 10 µM, hits give high values
[2] = target: Botulinum neurotoxin type A (Clostridium botulinum) (UniProt P0DPI0); assay: BoNT/A light chain protease inhibitors, biochemical, multiplex microsphere flow cytometry, validation set (AID 588460); details: at 10 µM, hits give high values
[3] = target: Lethal factor (Bacillus anthracis) (UniProt P15917); assay: Lethal factor protease inhibitors, Bacillus anthracis, multiplex microsphere cleavage assay, validation set (AID 588461); details: flow cytometry, at 10 µM, hits give high values

Measured: inhibition

Botulinum neurotoxin type A (Clostridium botulinum), sequence (P0DPI0 whole entry, looked up): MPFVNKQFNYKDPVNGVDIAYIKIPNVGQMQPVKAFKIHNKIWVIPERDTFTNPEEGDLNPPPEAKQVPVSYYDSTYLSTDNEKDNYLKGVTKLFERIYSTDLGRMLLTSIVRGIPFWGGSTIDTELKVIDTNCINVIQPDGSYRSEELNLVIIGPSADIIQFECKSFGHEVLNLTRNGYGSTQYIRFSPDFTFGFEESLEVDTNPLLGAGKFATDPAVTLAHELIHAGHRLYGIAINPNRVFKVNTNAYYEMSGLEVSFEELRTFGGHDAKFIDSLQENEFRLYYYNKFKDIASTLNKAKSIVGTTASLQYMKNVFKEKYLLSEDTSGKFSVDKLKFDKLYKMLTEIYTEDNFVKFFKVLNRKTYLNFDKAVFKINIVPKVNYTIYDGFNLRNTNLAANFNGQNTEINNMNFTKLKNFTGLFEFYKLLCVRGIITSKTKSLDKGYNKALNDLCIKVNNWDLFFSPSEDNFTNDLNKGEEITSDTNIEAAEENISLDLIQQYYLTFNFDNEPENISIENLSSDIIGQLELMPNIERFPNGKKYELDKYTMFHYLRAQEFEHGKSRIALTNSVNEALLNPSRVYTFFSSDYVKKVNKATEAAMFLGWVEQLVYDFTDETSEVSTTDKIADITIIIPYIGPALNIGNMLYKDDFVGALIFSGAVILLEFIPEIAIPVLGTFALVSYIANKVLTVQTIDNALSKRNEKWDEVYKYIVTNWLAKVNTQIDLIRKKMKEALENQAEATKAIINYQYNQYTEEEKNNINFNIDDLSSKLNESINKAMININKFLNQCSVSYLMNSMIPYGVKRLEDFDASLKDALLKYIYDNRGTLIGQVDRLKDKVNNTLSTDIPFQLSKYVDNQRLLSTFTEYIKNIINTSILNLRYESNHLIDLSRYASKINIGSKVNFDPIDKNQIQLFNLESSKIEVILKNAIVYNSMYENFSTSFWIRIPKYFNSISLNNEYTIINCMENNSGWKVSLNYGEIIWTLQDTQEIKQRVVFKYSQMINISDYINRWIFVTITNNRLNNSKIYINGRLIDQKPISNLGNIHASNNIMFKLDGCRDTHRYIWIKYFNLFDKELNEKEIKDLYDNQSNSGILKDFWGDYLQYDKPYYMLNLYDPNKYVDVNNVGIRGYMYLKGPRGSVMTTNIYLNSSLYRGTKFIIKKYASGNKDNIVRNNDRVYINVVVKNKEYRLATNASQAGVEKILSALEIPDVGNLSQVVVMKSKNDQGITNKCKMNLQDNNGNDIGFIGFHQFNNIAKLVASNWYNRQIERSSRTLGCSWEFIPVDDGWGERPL
Lethal factor (Bacillus anthracis), sequence (P15917 whole entry, looked up): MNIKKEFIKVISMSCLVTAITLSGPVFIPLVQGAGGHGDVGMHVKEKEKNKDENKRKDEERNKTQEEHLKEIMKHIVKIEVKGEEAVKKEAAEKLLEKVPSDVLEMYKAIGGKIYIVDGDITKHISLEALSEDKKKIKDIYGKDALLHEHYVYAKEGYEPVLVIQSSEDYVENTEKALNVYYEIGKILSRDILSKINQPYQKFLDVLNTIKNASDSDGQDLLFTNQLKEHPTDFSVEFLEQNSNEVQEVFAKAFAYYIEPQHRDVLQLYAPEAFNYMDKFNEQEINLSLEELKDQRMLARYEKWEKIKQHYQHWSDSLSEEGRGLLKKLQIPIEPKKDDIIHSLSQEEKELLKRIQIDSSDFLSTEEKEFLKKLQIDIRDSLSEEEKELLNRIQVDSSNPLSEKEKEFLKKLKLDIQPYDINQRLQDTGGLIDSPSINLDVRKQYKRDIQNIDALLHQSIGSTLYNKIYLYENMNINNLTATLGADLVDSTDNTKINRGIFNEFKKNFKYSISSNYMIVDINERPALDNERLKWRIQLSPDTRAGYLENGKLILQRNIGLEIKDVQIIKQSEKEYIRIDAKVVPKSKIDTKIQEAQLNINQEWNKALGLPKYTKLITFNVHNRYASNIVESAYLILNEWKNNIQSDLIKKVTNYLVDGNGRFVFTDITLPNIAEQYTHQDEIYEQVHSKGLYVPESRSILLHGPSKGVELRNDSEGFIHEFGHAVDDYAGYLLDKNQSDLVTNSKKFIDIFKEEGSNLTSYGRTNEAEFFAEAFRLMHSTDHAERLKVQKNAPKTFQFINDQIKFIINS

Cc1oc2c(CN3CCCC3)c(O)ccc2c(=O)c1-c1ccc(Cl)cc1
inactive: [1] -1.2% | [2] -0.3% | [3] -0.5%

CCOC(=O)c1cc2cc3ccccc3cc2[nH]1
inactive: [1] 3.4% | [2] -0.1% | [3] 5.8%

Cc1oc2cc(O)cc(O)c2c(=O)c1-c1ccc2c(c1)OCCCO2
inactive: [1] 1.4% | [2] -0.4% | [3] -5.8%

CCN(CC)CCNc1ccc(CO)c2sc3ccccc3c(=O)c12
inactive: [1] 0.5% | [2] -0.5% | [3] -7%

Oc1ccc(COCc2ccccc2)c2cccnc12
inactive: [1] -2% | [2] -3.5% | [3] -3.1%

CC(C)N(C(=O)Cc1ccccc1[N+](=O)[O-])C(C)C
inactive: [1] -0.6% | [2] -2% | [3] -1.5%

COc1ccc(-c2coc3cc(O)cc(O)c3c2=O)cc1
inactive: [1] 0.3% | [2] -0.7% | [3] 0.1%

O=C1CCCC(=O)C1=Cc1c[nH]c2ccccc12
inactive: [1] 3% | [2] 0.4% | [3] -6.4%

C/C(=N\N=C1\NC(=O)C(CC(=O)Nc2ccc(Cl)cc2)S1)c1ccco1 (stereo not given)
inactive: [1] -0.1% | [2] 0.1% | [3] -0.2%

O=C1c2ccccc2C(=O)N1/N=C/c1ccc(Oc2ccc([N+](=O)[O-])cn2)cc1
inactive: [1] 0.2% | [2] 0.8% | [3] -1.7%

COC(=O)c1cc(Br)c(=O)n(CCc2ccc(O)cc2)c1
inactive: [1] 2.6% | [2] 1.3% | [3] -5.3%

CC(=O)Oc1ccc(C(=O)O)cc1OC(C)=O
inactive: [1] -0.7% | [2] 0.4% | [3] 2.4%

COCCNC(=O)CSc1ccc(Cl)cc1
inactive: [1] 1.8% | [2] 0.7% | [3] 1.4%

CC(C)C12CN3CC(C(C)C)(CN(C1)C3c1ccccc1O)C2=O (stereo not given)
inactive: [1] 4.7% | [2] 1.2% | [3] -5.3%

Cc1cc(O)c(C(C)C)cc1C1(c2cc(C(C)C)c(O)cc2C)OC(=O)c2ccccc21
inactive: [1] -0.9% | [2] -0.3% | [3] -8.1%

COc1ccc(C(=O)OCc2cc3cccc(C)c3[nH]c2=O)cc1
inactive: [1] 0.3% | [2] 0.7% | [3] -0.5%

O=CNC1CCCc2c1[nH]c1ccc(Cl)cc21 (stereo not given)
inactive: [1] -1.4% | [2] 0.2% | [3] 1.6%

COC1CCN(Cc2cn(Cc3ccccc3)nc2-c2cc3ccccc3o2)CC1
inactive: [1] 2% | [2] -0.8% | [3] -3.3%

COc1ccc2nc(NC(=O)Nc3ccccc3)sc2c1
inactive: [1] -3.1% | [2] -2.6% | [3] -2.7%

CCC(NC(C)C)C(O)c1ccc(O)c(O)c1 (stereo not given)
inactive: [1] -5.4% | [2] -0.9% | [3] -4%

CCc1cc2c(=O)c(-c3nc(C)cs3)coc2cc1OC(C)C(=O)NCCO (stereo not given)
inactive: [1] -3.3% | [2] -0.8% | [3] -2.1%

C1COC(NC(C2CC2)C2CC2)=N1
inactive: [1] 3% | [2] -0.1% | [3] -5%

CC(C)(C)C(=O)NC(=S)Nc1sc2c(c1C(N)=O)CCC2
inactive: [1] 0.8% | [2] 0.4% | [3] -1.2%

COc1ccc(/C=C(/C#N)c2cccnc2)cc1OC
inactive: [1] -0.3% | [2] 1% | [3] -7.4%

CN1CCN(C2=Nc3cc(Cl)ccc3Nc3ccccc32)CC1
inactive: [1] -0.2% | [2] -0.4% | [3] -6.6%

CCOC(=O)C(=O)Nc1ccc(Oc2ccccc2)cc1
inactive: [1] 1.4% | [2] 0% | [3] 1.3%

CCCNCC(O)COc1ccccc1C(=O)CCc1ccccc1 (stereo not given)
inactive: [1] 1.5% | [2] 0% | [3] -1.2%

CN(C)CCN(Cc1cccs1)c1ccccn1
inactive: [1] 2.5% | [2] -0.3% | [3] -1.6%

CN1CCCN=C1COC(=O)C(O)(c1ccccc1)C1CCCCC1 (stereo not given)
inactive: [1] -1.4% | [2] -0.9% | [3] -4.7%

Cc1nc(N[C@@H](Cc2c[nH]c3ccccc23)C(=O)O)c2oc3ccccc3c2n1
inactive: [1] 1.3% | [2] -0.2% | [3] -6.5%
